Test results from PubChem BioAssay (NCI).
About 79,000 compounds went through this panel and 15% of them were active in at least one assay; those are over-represented in the sample as a whole. Cut-off read from the data, not from the text of the source: active = growth inhibition above about 70%; inactive = the rest. Where a SMILES comes first, the peptide text is derived from it. [ ]: non-standard residue; d: D form. ξ: configuration not given here. ξV = CC(C)C(N)C(=O)O

What was measured:
[1] = NCI Yeast Anticancer Drug Screen. Data for the rad50 strain (AID 155);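 note: 0% = growth of vehicle-only cultures of the same strain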; settings: S. cerevisiae rad50 strain growth inhibition; at 50.0 µM; hits give high values
Method in brief: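 Inhibition values express reduced yeast growth in compound-treated cultures relative to vehicle-treated controls.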

[2] = NCI Yeast Anticancer Drug Screen. Data for the mec2-1 strain (AID 157); settings: S. cerevisiae mec2-1 strain, at 50.0 µM, hits give high values
Method in brief: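 Strain: mec2-1 (DNA repair/cell cycle alteration). Compound exposure, then growth measured; inhibition expressed relative to vehicle.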

[3] = NCI Yeast Anticancer Drug Screen. Data for the sgs1 mgt1 strain (AID 161);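 note: 0% = growth of cultures given vehicle only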; settings: S. cerevisiae sgs1 mgt1 strain, at 50.0 µM, hits give high values
Method in brief: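 Genetically altered yeast, compound exposure, growth inhibition relative to vehicle.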

[4] = NCI Yeast Anticancer Drug Screen. Data for the cln2 rad14 strain (AID 165);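 note: 0% = growth equal to vehicle treated cultures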; settings: S. cerevisiae cln2 rad14 strain, at 50.0 µM, hits give high values
Method in brief: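 Compounds are applied to the cln2 rad14 yeast strain, and growth is then compared with that of vehicle-treated cultures to give inhibition.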

[5] = NCI Yeast Anticancer Drug Screen. Data for the bub3 strain (AID 167); settings: S. cerevisiae bub3 mutant strain, at 50.0 µM, hits give high values
Method in brief: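 Steps: expose the mutant yeast strain to compound; grow alongside vehicle-treated cultures; measure growth; express inhibition against the vehicle cultures.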

[6] = NCI Yeast Anticancer Drug Screen. Data for the mlh1 rad18 strain (AID 175); settings: S. cerevisiae mlh1 rad18 strain growth inhibition; at 50.0 µM; hits give high values
Method in brief: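 Read-out is yeast growth inhibition, calculated against vehicle-only controls. The compound was applied to a strain engineered with DNA damage repair alterations.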

Measured: growth inhibition

CC(c1ccccc1)C(C)c1ccccc1 (stereo not drawn)
inactive: [1] 12.7% | [2] -10.2% | [3] -16.6% | [4] -72.5% | [5] 7.6% | [6] -8.65%

Cc1ccc(N(C)C)cc1
inactive: [1] -25.3% | [2] -15.1% | [3] 10.8% | [4] -18.4% | [5] -0.45% | [6] 6.4%

Cn1c([N+](=O)[O-])cnc1/C=C1\CCc2cc(OCCN3CCCC3)ccc2C1=O
inactive: [1] 30.4% | [2] 24.3% | [3] 36.4% | [4] 21.6% | [5] -2% | [6] 38.3%

CC(=O)NNC(=O)NCCCCCCNC(=O)NNC(C)=O
inactive: [1] 16.1% | [2] 20.2% | [3] 25.4% | [4] 16.2% | [5] 17.9% | [6] 26.5%

CCN(CC)C(=S)SCCCS(=O)(=O)O
inactive: [1] 17.7% | [2] -9.95% | [3] 1.75% | [4] 9.2% | [5] 22.3% | [6] 8.75%

C=C(C)CBr
inactive: [1] -17.1% | [2] -7.55% | [3] -5.95% | [4] 5.35% | [5] -5.45% | [6] -3.5%

O=C(COc1ccc(Cl)c(Cl)c1)Nc1ccc(C(=O)CCl)cc1
inactive: [1] 6% | [2] 31.3% | [3] 19.4% | [4] -3.35% | [5] 42.5% | [6] 9.3%

O=C(CCCCC(=O)Oc1ccc([N+](=O)[O-])cc1)Oc1ccc([N+](=O)[O-])cc1
inactive: [1] 10.9% | [2] 3.25% | [3] 13.3% | [4] 32% | [5] 3.4% | [6] 33%

Nc1nc(-c2cccc([N+](=O)[O-])c2)c(N=Nc2ccc(Br)cc2)s1
inactive: [1] 10.3% | [2] 12.4% | [3] 23.1% | [4] 15.8% | [5] -3.25% | [6] 5.95%

O=C(O)C1CCCC2C(O)CCC(O)C12 (stereo not drawn)
inactive: [1] -10.4% | [2] -15.4% | [3] -1.85% | [4] -12.9% | [5] -7.2% | [6] -34.1%

O=C(/C=C/c1ccccc1)Oc1ccccc1
inactive: [1] 3.45% | [2] 5.55% | [3] 1.5% | [4] -19.9% | [5] 23.8% | [6] -4.85%

O=C(N/N=C\c1cccc(O)c1)c1ccncc1
inactive: [1] 1.75% | [2] 11.9% | [3] -37.5% | [4] -19.4% | [5] 3% | [6] -1.05%

C=CCSCC1Nc2cc(Cl)c(S(N)(=O)=O)cc2S(=O)(=O)N1C (stereo not drawn)
inactive: [1] 22.8% | [2] 12.8% | [3] 8.05% | [4] 20.1% | [5] -3.75% | [6] 2.25%

Cc1ccc(OCCNCCO)cc1
inactive: [1] 23.3% | [2] -11.4% | [3] 6.3% | [4] 10.4% | [5] -1.2% | [6] 18.2%

CC(=O)NC1=C(C)C(=O)c2c(nc3n2CCC3OC(=O)c2ccccc2)C1=N (stereo not drawn)
inactive: [1] 15% | [2] -8.3% | [3] 22% | [4] 6% | [5] 26.9% | [6] -34%

CC(=O)c1ccc(N=C2c3ccccc3CN2c2ccc(C(C)=O)cc2)cc1
inactive: [1] 11.8% | [2] -13.6% | [3] -6.75% | [4] -10.6% | [5] -5.25% | [6] 4.5%

CCCN(CCC)S(=O)(=O)c1ccc(NC(=O)OC2CCCCC2)cc1
inactive: [1] 37.1% | [2] 2.25% | [3] 23.6% | [4] 13.1% | [5] -4.7% | [6] 17.9%

CCOC(=O)Cc1csc(NC(NC(=O)OCC)(C(=O)OCC)C(F)(F)F)n1 (stereo not drawn)
inactive: [1] 2.4% | [2] -0.3% | [3] -17.9% | [4] -4.2% | [5] -12.3% | [6] -6.25%

CCc1cc(-c2cc(CC)on2)no1
inactive: [1] -3.3% | [2] -14.9% | [3] -12.4% | [4] -1.15% | [5] -19.2% | [6] 1.4%

CC1CCCN(C(=O)Nc2ccc([N+](=O)[O-])cc2)C1 (stereo not drawn)
inactive: [1] 41.1% | [2] 31.3% | [3] 61.9% | [4] 25.8% | [5] 59.4% | [6] 43.8%

CC(Oc1ccc(OCC2CCCCC2)cc1)C(=O)OCC(=O)c1ccc(-c2ccccc2)cc1 (stereo not drawn)
inactive: [1] -9.75% | [2] -7.4% | [3] -19.1% | [4] -3.15% | [5] -7.7% | [6] -11.3%

CC(C)=CCC/C(C)=C/CN
inactive: [1] 9.25% | [2] -2.6% | [3] 20.4% | [4] -17.6% | [5] 9% | [6] 6.15%

CC(=O)Oc1cc(C(C)C)ccc1C
inactive: [1] 26.7% | [2] -3.75% | [3] 18.1% | [4] -1.4% | [5] 0% | [6] 15.4%

CC(=O)c1cc2c(Br)cccc2oc1=O
inactive: [1] -38% | [2] -42.4% | [3] -32.5% | [4] -3.3% | [5] -42.9% | [6] -36.2%

COc1ccc2c(c1)C(N)CC2=O (stereo not drawn)
inactive: [1] 14% | [2] 7.7% | [3] 0.75% | [4] 8.75% | [5] 1.75% | [6] -12.9%

CCCCC1=C(C)C/C(=N/Nc2ccc([N+](=O)[O-])cc2[N+](=O)[O-])C(C)C1CCCC (stereo not drawn)
inactive: [1] 3.7% | [2] 2.8% | [3] -13.6% | [4] 8.15% | [5] 3.3% | [6] 21.9%

N#CC(N)(C(=O)C(=O)NCCCNC(=O)C(=O)C(N)(C#N)c1ccc(Cl)cc1)c1ccc(Cl)cc1 (stereo not drawn)
inactive: [1] -37% | [2] -1.45% | [3] -32.4% | [4] -18.6% | [5] -35.1% | [6] -28.7%

CC(C)C(N)C(=O)NCC(=O)NCC(=O)O (stereo not drawn) (H-[ξV]-Gly-Gly-OH)
inactive: [1] -9.4% | [2] -22.2% | [3] -20.4% | [4] -8.15% | [5] -28.8% | [6] -23.4%

C/C(=N/Nc1ccc([N+](=O)[O-])cc1[N+](=O)[O-])c1ccccc1
inactive: [1] -4.25% | [2] -13.2% | [3] -12.7% | [4] -13.8% | [5] 1% | [6] -11%

COc1ccc(/C=C2\N=C(SC)NC2=O)cc1
inactive: [1] -8.35% | [2] 0.2% | [3] 25.9% | [4] 0.95% | [5] 2% | [6] -24.9%

CCCCCCC(C)NCC(=O)Nc1ccccc1C (stereo not drawn)
inactive: [1] -2.7% | [2] 14.2% | [3] 25.6% | [4] -44.7% | [5] 59.7% | [6] 30.6%

CCOC(=O)CN1CN(CCc2ccccc2)CC(C)(C)C1OCC (stereo not drawn)
inactive: [1] 37.1% | [2] 31.6% | [3] 43.4% | [4] 20.6% | [5] 41.2% | [6] 39.5%

NC(=O)CCCc1ccc2oc3ccccc3c2c1
inactive: [1] 13.4% | [2] -4.05% | [3] 9.05% | [4] 6.55% | [5] 22.8% | [6] 35.4%

CCCNC(=O)N1C(=O)c2ccccc2S1(=O)=O
inactive: [1] -26.8% | [2] -7.2% | [3] 7.85% | [4] -26.1% | [5] -14.1% | [6] -22.6%

O=C(O)C1(Nc2ccc(Cl)cc2)CCCC1
inactive: [1] 14.3% | [2] -6.75% | [3] -12.6% | [4] -1.45% | [5] 9.65% | [6] 11.6%

O=c1c2cc(S(=O)(=O)Nc3c(Cl)cccc3Cl)ccc2ncn1NS(=O)(=O)c1ccc2ccccc2c1
inactive: [1] -21.8% | [2] -8.6% | [3] -12.4% | [4] 10.4% | [5] -7.9% | [6] -3.75%

CC(=O)Nc1ccc(S(=O)(=O)n2c(=O)oc3cc(Cl)ccc32)cc1
inactive: [1] 3.4% | [2] -2.6% | [3] 3.1% | [4] -2.4% | [5] 2.95% | [6] 13.5%

O=C1c2c(Cl)cccc2C(c2ccccc2)c2cccc(Cl)c21
inactive: [1] 29% | [2] -4.15% | [3] -1.55% | [4] -11.5% | [5] 7.35% | [6] 23.2%
